The results in this text go back to PubChem BioAssay (EPA / NIEHS).

For experiment [1], the target named is CCAAT/enhancer-binding protein beta (Homo sapiens) (UniProt P17676). Briefly: ATG_C_EBP_CIS: Attagene CIS-FACTORIAL HepG2 Assay for human CCAAT/Enhancer Binding Protein (C/EBP) beta (AID 2282927). As to conditions: HepG2 Attagene cis-factorial transcription factor reporter; actives raise or lower the signal. The gist of the method: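 RT-PCR/capillary electrophoresis fluorescence of reporter mRNA, 24 h post-dose, in HepG2 cells carrying transfected cis-promoter reporter units. Bidirectional curve fitting against DMSO baseline captures gain or loss of signal.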
CCAAT/enhancer-binding protein beta (Homo sapiens), sequence (P17676 whole entry, looked up): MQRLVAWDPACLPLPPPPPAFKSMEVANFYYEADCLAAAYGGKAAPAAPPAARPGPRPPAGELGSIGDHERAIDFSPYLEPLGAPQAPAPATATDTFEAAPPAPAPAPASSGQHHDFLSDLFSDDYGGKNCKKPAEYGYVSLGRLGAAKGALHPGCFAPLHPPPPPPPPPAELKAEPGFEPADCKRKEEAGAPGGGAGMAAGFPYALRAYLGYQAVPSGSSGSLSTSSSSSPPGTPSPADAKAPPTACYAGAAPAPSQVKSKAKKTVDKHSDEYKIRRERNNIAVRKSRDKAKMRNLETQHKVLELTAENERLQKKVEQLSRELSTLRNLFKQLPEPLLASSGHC

The nature of experiment [2]: ATG_CMV_CIS: Attagene CIS-FACTORIAL HepG2 Assay for human CMV (Internal Marker) (AID 2282928).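 Note: endpoint acts as a background internal control marker rather than a target.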 As to conditions: HepG2 CMV promoter reporter, transcription factor profiling; actives raise or lower the signal. Summed up:
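Cell system: HepG2, transiently transfected multiple reporter units under cis promoters. Exposure: 24 h. Detection: RT-PCR, FAM labeling, HpaI digestion, capillary electrophoresis. Analysis: bidirectional, DMSO baseline.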

The nature of experiment [3]: ATG_DR4_LXR_CIS: Attagene CIS-FACTORIAL HepG2 Assay for human Liver X Receptor (LXR), DR4 submotif (AID 2282929). To be noted: HepG2 Attagene DR4 cis-reporter, mRNA transcription; actives raise or lower the signal. Summed up:
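Readout: reporter transcript fluorescence after RT-PCR and capillary electrophoresis, fitted bidirectionally against DMSO controls. Human HepG2 liver cells carried transiently transfected multiplexed reporter constructs; endogenous transcription factor activity measured 24 h post-dosing.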

For experiment [4], the target named is Aryl hydrocarbon receptor (Homo sapiens) (UniProt P35869). The experiment is described as follows: ATG_Ahr_CIS: Attagene CIS-FACTORIAL HepG2 Assay for human Aryl Hydrocarbon Receptor (Ahr) (AID 2282930). To be noted: HepG2 AhR cis-factorial reporter transcription; actives raise or lower the signal. The gist of the method:
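HepG2 cells transiently transfected with cis-element-driven multiplexed reporter transcription units; endogenous transcription factor activity measured as reporter mRNA 24 h after dosing. RT-PCR, 6-FAM labelling, HpaI digestion, capillary electrophoresis; bidirectional fitting versus DMSO baseline.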

Experiment [5] is described as follows: ATG_AP_1_CIS: Attagene CIS-FACTORIAL HepG2 Assay for human Activator Protein 1 (AP-1) (AID 2282931). To be noted: HepG2 Attagene cis-factorial AP-1 reporter mRNA; actives raise or lower the signal. Summed up:
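Reporter transcripts were measured 24 h after dosing by RT-PCR and capillary electrophoresis of fluorescent fragments. Cells: HepG2 carrying transfected cis-regulated reporter constructs reading endogenous factor activity. Gain or loss fitted against DMSO.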

Experiment [6] can be described thus: ATG_AP_2_CIS: Attagene CIS-FACTORIAL HepG2 Assay for human Activator Protein 2 (AP-2) (AID 2282932). To be noted: HepG2 AP-2 cis-reporter, Attagene transcription factor profiling; actives raise or lower the signal. Summed up: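 Bidirectional curve fitting against DMSO was applied to reporter mRNA signals from HepG2 cells 24 h after dosing. Cis-promoter reporter units, transiently transfected, were read by RT-PCR plus capillary electrophoresis.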

Experiment [7] can be described thus: ATG_BRE_CIS: Attagene CIS-FACTORIAL HepG2 Assay for human Bone Morphogenetic Protein (BMP) Response Element (BRE) (AID 2282933). As to conditions: HepG2 BMP response element reporter, Attagene transcription factor profiling; actives raise or lower the signal. Summed up: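 Multiplexed cis-reporter assay, HepG2, 24 h exposure. mRNA from reporter units quantified via RT-PCR/CE; DMSO baseline; bidirectional curve fit.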

Experiment [8] has as its target Retinoic acid receptor alpha (Homo sapiens) (UniProt P10276). The experiment is described as follows: ATG_DR5_RAR_CIS: Attagene CIS-FACTORIAL HepG2 Assay for human Retinoic Acid Receptor Alpha (RARE), DR5 submotif (AID 2282934).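 For AC50: reporter responds to endogenous RAR alpha beta and gamma in HepG2 not RARA alone.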 As to conditions: HepG2 Attagene cis-factorial RARE DR5 reporter, mRNA; actives raise or lower the signal. The gist of the method:
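HepG2 cells transiently transfected with multiplexed reporter units under cis (DR5 RARE) promoters, so endogenous transcription factor activity is measured. After 24 h compound exposure, reporter mRNA is quantified by RT-PCR with fluorescent labelling and capillary electrophoresis; bidirectional fitting versus DMSO.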

Experiment [9] concerns the target Transcription factor E2F1 (Homo sapiens) (UniProt Q01094). The experiment is described as follows: ATG_E2F_CIS: Attagene CIS-FACTORIAL HepG2 Assay for human E2F Transcription Factor 1 (AID 2282935). As to conditions: HepG2 Attagene cis-reporter, E2F reporter RNA transcripts; actives raise or lower the signal. The gist of the method: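 Multiplexed cis-reporter assay: HepG2, transient transfection, 24 h dosing, mRNA quantitation by labeled RT-PCR and CE.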

Calls of active or inactive are those of the source. Rule for the calls: active = hit-call score of the fitted dose curve at least 0.9, where 1 is the maximum; inactive = score below 0.9.

Aryl hydrocarbon receptor (Homo sapiens), sequence (P35869 whole entry, looked up): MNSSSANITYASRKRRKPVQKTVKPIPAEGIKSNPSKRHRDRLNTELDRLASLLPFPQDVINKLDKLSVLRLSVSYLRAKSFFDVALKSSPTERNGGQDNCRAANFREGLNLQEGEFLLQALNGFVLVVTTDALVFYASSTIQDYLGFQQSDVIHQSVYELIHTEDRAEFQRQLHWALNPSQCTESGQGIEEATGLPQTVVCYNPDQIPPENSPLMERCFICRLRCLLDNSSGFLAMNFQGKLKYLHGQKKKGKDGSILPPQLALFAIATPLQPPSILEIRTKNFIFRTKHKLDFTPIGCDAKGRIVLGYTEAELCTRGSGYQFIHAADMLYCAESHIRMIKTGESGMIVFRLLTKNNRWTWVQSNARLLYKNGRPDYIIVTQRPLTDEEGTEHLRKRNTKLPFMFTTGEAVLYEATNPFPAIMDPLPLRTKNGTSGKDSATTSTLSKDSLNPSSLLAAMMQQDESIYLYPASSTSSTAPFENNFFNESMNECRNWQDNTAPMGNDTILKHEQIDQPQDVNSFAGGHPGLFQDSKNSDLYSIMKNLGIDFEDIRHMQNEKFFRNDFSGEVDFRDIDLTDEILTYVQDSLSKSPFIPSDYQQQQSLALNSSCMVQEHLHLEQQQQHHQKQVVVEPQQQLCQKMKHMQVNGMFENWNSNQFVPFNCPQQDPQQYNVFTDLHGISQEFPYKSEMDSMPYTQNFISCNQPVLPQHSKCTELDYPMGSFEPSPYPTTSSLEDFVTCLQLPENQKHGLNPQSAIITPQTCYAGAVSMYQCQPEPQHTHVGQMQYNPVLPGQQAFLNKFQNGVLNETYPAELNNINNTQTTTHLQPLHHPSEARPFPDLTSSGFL
Retinoic acid receptor alpha (Homo sapiens), sequence (P10276 whole entry, looked up): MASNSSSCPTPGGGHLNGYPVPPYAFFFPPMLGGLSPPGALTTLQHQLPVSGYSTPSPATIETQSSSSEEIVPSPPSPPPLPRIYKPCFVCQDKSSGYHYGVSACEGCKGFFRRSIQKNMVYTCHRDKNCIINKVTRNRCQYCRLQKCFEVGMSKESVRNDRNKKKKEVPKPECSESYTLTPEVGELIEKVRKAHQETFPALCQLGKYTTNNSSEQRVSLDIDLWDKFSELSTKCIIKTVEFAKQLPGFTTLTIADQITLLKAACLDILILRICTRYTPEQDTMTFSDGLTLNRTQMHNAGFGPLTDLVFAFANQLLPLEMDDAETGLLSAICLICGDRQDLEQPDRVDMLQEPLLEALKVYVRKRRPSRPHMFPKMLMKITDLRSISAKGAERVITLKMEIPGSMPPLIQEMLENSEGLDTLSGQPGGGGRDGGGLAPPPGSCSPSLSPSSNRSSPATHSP
Transcription factor E2F1 (Homo sapiens), sequence (Q01094 whole entry, looked up): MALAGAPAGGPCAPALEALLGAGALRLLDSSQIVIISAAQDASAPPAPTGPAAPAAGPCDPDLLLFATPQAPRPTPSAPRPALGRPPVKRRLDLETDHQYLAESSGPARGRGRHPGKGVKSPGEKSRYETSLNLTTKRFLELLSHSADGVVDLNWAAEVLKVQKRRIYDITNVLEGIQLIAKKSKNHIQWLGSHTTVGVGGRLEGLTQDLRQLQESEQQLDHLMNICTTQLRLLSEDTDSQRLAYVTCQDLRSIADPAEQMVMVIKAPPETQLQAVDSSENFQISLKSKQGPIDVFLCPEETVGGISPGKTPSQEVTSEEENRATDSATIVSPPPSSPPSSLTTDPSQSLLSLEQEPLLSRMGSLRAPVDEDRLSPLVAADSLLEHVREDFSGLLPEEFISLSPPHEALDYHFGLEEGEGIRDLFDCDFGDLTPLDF

As to `COCCOCCOCCOC`, the outcome in [1], in experiment [2], in experiment [3], in experiment [4], in experiment [5] and in [6] was inactive. Further, the outcome in experiment [7], in experiment [8] and in experiment [9] was inactive.
The AC50 is the concentration at which the activity in the assay is half-maximal. `CCCCCCCCO`: the result in experiment [1], in experiment [2], in experiment [3], in experiment [4], in experiment [5] and in experiment [6] was inactive. Also, the outcome in experiment [7] and in experiment [9] was inactive. Also, in experiment [8], the half-maximal activity concentration (AC50) was 25.3 µM (active).
For `COC(=O)c1c(Cl)c(Cl)c(C(=O)OC)c(Cl)c1Cl`, the result in [1], in experiment [2], in experiment [3], in [4], in [5] and in [6] was inactive. The outcome in [7] and in experiment [9] was inactive.
As for `CC(C)CCCCCCOC(=O)c1ccc(C(=O)OCCCCCCC(C)C)c(C(=O)OCCCCCCC(C)C)c1`, the result in [1], in experiment [2], in experiment [3], in experiment [4], in [5] and in [6] was inactive. For the same compound, the result in experiment [7], in experiment [8] and in [9] was inactive.
With `COc1cccc(-c2ccc(/C=C\CN3CCCCCC3)cc2Cl)c1`, the outcome in [1], in experiment [2], in experiment [3], in experiment [4], in experiment [6] and in experiment [9] was inactive. For the same compound, the AC50 was 16.2 µM (active) in experiment [5] and 17.4 µM (active) in [7].
`CC(=O)OCCC(C)C`: the outcome in [1], in experiment [2], in experiment [3], in experiment [4], in experiment [5] and in experiment [6] was inactive. Moreover, the result in experiment [7], in experiment [8] and in [9] was inactive.
Turning to `O=C(O)CCN(C1(C(=O)NO)CCCC1)S(=O)(=O)c1ccc(Oc2ccc(F)cc2)cc1`, the outcome in experiment [1], in experiment [2], in experiment [3], in [4], in experiment [5] and in experiment [6] was inactive. In addition, the compound was called inactive in [7], in experiment [8] and in experiment [9].
Regarding `CCNc1ccccc1`, the outcome in experiment [1], in [2], in experiment [3], in [4], in [5] and in experiment [6] was inactive. The compound was called inactive in experiment [7], in [8] and in experiment [9].
Turning to `CCOC(=O)CC(CC(=O)OCC)(OC(C)=O)C(=O)OCC`, the outcome in experiment [1], in experiment [2], in experiment [3], in experiment [4], in experiment [5] and in experiment [6] was inactive. Besides, the call in [7], in [8] and in [9] was inactive.
Consider `O=C1CCC(N2C(=O)c3ccccc3C2=O)C(=O)N1` (stereo not drawn), for which the outcome in [1], in experiment [2], in experiment [3], in [4], in experiment [5] and in experiment [6] was inactive. Further, the compound was classed as inactive in experiment [7], in experiment [8] and in experiment [9].
On to `CC(C)=CCCC(C)CCO` (stereo not drawn), for which the outcome in experiment [1], in [2], in [3], in experiment [4], in experiment [5] and in experiment [6] was inactive. Also, the outcome in experiment [7], in [8] and in experiment [9] was inactive.
Turning to `CC(=O)OC[C@H]1O[C@@](COC(C)=O)(O[C@H]2O[C@H](COC(C)=O)[C@@H](OC(C)=O)[C@H](OC(C)=O)[C@H]2OC(C)=O)[C@@H](OC(C)=O)[C@@H]1OC(C)=O`, the result in [1], in [2], in [3], in experiment [5], in experiment [6] and in experiment [7] was inactive. Also, the outcome in [8] and in experiment [9] was inactive. For the same compound, the concentration at half-maximal activity (AC50) in experiment [4] is 53 µM (active).
For `CCCCCCc1ccc(O)cc1O`, the result in [1], in [4], in experiment [5], in experiment [6], in experiment [7] and in [8] was inactive. Besides, the compound was classed as inactive in experiment [9]. The AC50 in [2] was 33.4 µM (active); in experiment [3] it was 44.4 µM (active).
Turning to `CCOC(=O)COc1ccc2c(c1)CC(NCC(O)c1cccc(Cl)c1)CC2` (stereo not drawn), the result in [1], in [2], in experiment [3], in experiment [4], in [5] and in experiment [6] was inactive. The compound was called inactive in experiment [7], in [8] and in experiment [9].
Regarding `CC(C)=CCC/C(C)=C/CO`, the result in experiment [1], in [2], in experiment [3], in experiment [4], in experiment [5] and in experiment [6] was inactive. Further, the compound was classed as inactive in experiment [7] and in [9].
As for `CCN(C(=O)c1cc(C)cc(OC[C@H](C)Nc2ccncc2)c1)C(C)C`, the outcome in experiment [1], in experiment [2], in experiment [4], in [5], in experiment [6] and in experiment [7] was inactive. Besides, the outcome in experiment [8] and in experiment [9] was inactive. Also, the AC50 in experiment [3] was 67.5 µM (active).
On to `CNS(=O)(=O)c1cc(C(=O)N2CCC(CCN3C4CCC3CC(n3c(C)nc5ccccc53)C4)(c3cccc(F)c3)CC2)c(Cl)cc1F` (stereo not drawn), for which the result in experiment [1], in experiment [2], in experiment [4], in experiment [5], in [6] and in experiment [7] was inactive. In addition, the compound was classed as inactive in experiment [8] and in [9]. Besides, the AC50 in experiment [3] was 7.55 µM (active).
On to `CNCc1ccc(NC(=O)c2c[nH]c3c2C(=O)CCC3)cc1`, for which the result in experiment [1], in experiment [2], in [3], in experiment [5], in experiment [6] and in [7] was inactive. Also, the compound was classed as inactive in experiment [8] and in experiment [9]. In experiment [4], the AC50 was 4.66 µM (active).
`COCCOc1cc2cc(C(=O)NC3CCN(C(C)C)CC3)n(CC(=O)Nc3ccc(Cl)cn3)c2cn1`: the result in experiment [1], in experiment [2], in experiment [5], in experiment [6], in experiment [7] and in [9] was inactive. The AC50 in experiment [3] was 71.6 µM (active); in experiment [4], 6.53 µM (active); in experiment [8] it was 50.4 µM (active).
Regarding `CC(O)CN(CCN(CC(C)O)CC(C)O)CC(C)O` (stereo not drawn), the outcome in [1], in experiment [2], in [3], in experiment [4], in [5] and in [6] was inactive. Further, the call in experiment [7], in experiment [8] and in experiment [9] was inactive.
Regarding `Nc1nc2ncc(CNc3ccc(C(=O)N[C@@H](CCC(=O)O)C(=O)O)cc3)nc2c(=O)[nH]1`, the outcome in experiment [1], in experiment [2], in experiment [3], in experiment [4], in [5] and in experiment [6] was inactive. Also, the compound was called inactive in experiment [7], in [8] and in experiment [9].
On to `O=C(OC[C@H]1O[C@@H](OC(=O)c2cc(O)c(O)c(OC(=O)c3cc(O)c(O)c(O)c3)c2)[C@H](OC(=O)c2cc(O)c(O)c(OC(=O)c3cc(O)c(O)c(O)c3)c2)[C@@H](OC(=O)c2cc(O)c(O)c(OC(=O)c3cc(O)c(O)c(O)c3)c2)[C@@H]1OC(=O)c1cc(O)c(O)c(OC(=O)c2cc(O)c(O)c(O)c2)c1)c1cc(O)c(O)c(OC(=O)c2cc(O)c(O)c(O)c2)c1`, for which the outcome in [1], in [2], in experiment [3], in experiment [4], in [5] and in experiment [6] was inactive. For the same compound, the compound was classed as inactive in [7], in experiment [8] and in experiment [9].
Turning to `Cc1[nH]cnc1C[C@H]1CCc2c(C)c3ccccc3n2C1=O`, the outcome in [1], in experiment [2], in [4], in [5], in experiment [6] and in [8] was inactive. Besides, the compound was called inactive in experiment [9]. The figures for the AC50 in experiment [3] and in [7] were 42.1 µM (active) and 29.7 µM (active), respectively.
Take `CC(C)c1cccc(C(C)C)c1N1C(=O)c2ccc(O)cc2C1=O`: the outcome in [1], in experiment [2], in [4], in [6], in [7] and in experiment [9] was inactive. For the same compound, the AC50 in experiment [3] was 12.1 µM (active); in experiment [5], 24.1 µM (active); in experiment [8], 5.9 µM (active).
